Results: PubChem BioAssay (NCI)
The panel holds about 83,000 compounds, 20% with a hit somewhere; the sample as a whole holds those more often.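 Negative percent growth values reflect cell death: -40 means 40% of the cells present at the start died, and -100 means all died.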 A number with no mark means an inactive call. Active and inactive are the calls of the source. Rule for the calls: active = growth percent below 10; inactive = the rest.

What was measured:
Assay in all cases: NCI-60 one-dose screen, 48 h (100 = growth as untreated, 0 = no growth, -100 = all killed)
Conditions in all cases: 10 µM unless noted
NCI-H23 lung = test system: NCI-H23 lung
NCI-H226 lung = test system: NCI-H226 lung
NCI-H322M lung = test system: NCI-H322M lung
HOP-62 NSCLC = test system: HOP-62 NSCLC
NCI-H460 lung = test system: NCI-H460 lung
HOP-92 NSCLC = test system: HOP-92 NSCLC
NCI-H522 lung = test system: NCI-H522 lung
A549/ATCC NSCLC = test system: A549/ATCC NSCLC
786-0 renal = test system: 786-0 renal
COLO 205 colon = test system: COLO 205 colon

Compound	growth (NCI-H23 lung)	growth (NCI-H226 lung)	growth (NCI-H322M lung)	growth (HOP-62 NSCLC)	growth (NCI-H460 lung)	growth (HOP-92 NSCLC)	growth (NCI-H522 lung)	growth (A549/ATCC NSCLC)	growth (786-0 renal)	growth (COLO 205 colon)
O=C(Nc1ccccc1C(F)(F)F)C1=NCCCCN1	98.5%	96.1%	95.1%	100%	105%	97.9%	86.8%	102%	98.8%	110%
c1ccc2c(-c3cnn4cc(-c5ccc(N6CCNCC6)cc5)cnc34)ccnc2c1	-13.7% (active)	-54.8% (active)	-55.5% (active)	-85.7% (active)	-70% (active)	-59.2% (active)	-50% (active)	-65.4% (active)	-91.9% (active)	-58% (active)
CNC(=O)c1cc(Oc2cccc3nc(NC(=O)Nc4ccc(F)cc4F)ccc23)ccn1	42.7%	49.7%	33%	0.65% (active)	13.7%	41.4%	46%	8.57% (active)	-48.7% (active)	37.9%
CC(=O)[C@H]1CC[C@]2(C)[C@@H]1CC[C@@H]1[C@@]3(C)C/C(=C/c4cccnc4)C(=O)C(C)(C)[C@@H]3CC[C@]12C	78.2%	81.1%	91.6%	115%	67.3%	48.8%	68%	65.9%	121%	64.2%
COC(=O)c1c(C)nc(C)c2c1C(=O)C(Br)=C(NCCCCO)C2=O	51.1%	96.7%	75.5%	114%	40%	140%	71.1%	75.1%	89.2%	17%
CCOC(=O)c1c(C)c2c(n1Cc1ccccc1)CSc1cc(C#N)c(=O)[nH]c1-2	72.6% [100 µM]	89.6% [100 µM]	78.6% [100 µM]	58.7% [100 µM]	67% [100 µM]	-18.5% [100 µM] (active)	87% [100 µM]	75.1% [100 µM]	19.8% [100 µM]	60.4% [100 µM]
CC/C(=C(/c1ccc(Cl)cc1)c1ccc(OCCN2CCCC2)cc1)c1ccccc1	62%	93.9%	93.4%	99%	12.3%	57.5%	83%	43.5%	43.6%	-25.3% (active)
O=c1ccc2c(ccc3ncccc32)o1	106%	104%	101%	109%	113%	112%	96%	98.2%	110%	107%
Cc1cccc(C)c1NC(=O)Nc1ccccc1	88.4%	107%	80.3%	95.8%	44%	128%	49.4%	86.8%	110%	102%
CCOC(=O)c1c(C)n2c(=O)cc(C)c3c(OC(C)=O)c(OC(C)=O)cc1c32	75%	102%	79.9%	81.4%	40.8%	71.8%	55.3%	79.8%	81.3%	74.1%
O=C1/C(=C/c2cccc([N+](=O)[O-])c2)COc2ccc(O)c(O)c21	-27.4% (active)	81.5%	28.7%	-31.3% (active)	4.3% (active)	-43.1% (active)	-71.3% (active)	9.74% (active)	-87.9% (active)	-18.2% (active)
CCNc1nc(-c2ccc(Cl)c(OC)c2)c(-c2ccnc(NCCNS(=O)(=O)c3ccc(Cl)cc3)n2)s1	26.2%	20.8%	44.9%	21.5%	17.1%	-2.89% (active)	-25.5% (active)	27.6%	6.16% (active)	26.2%
Cc1c(N2CCCCC2)[nH]c2ccccc12	108%	119%	104%	119%	101%	46.8%	90.2%	89%	103%	124%
